Reference: PubChem BioAssay (NCI)
About 83,000 compounds went through this panel and 20% of them were active in at least one assay; those are over-represented in the sample as a whole.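 96-well plates, one dose, 48 hours. Percent growth reported; active if below 10.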 Active and inactive are the calls of the source.

How the values were obtained:
Assay in all cases: NCI-60 one-dose screen, 48 h (100 = growth as untreated, 0 = no growth, -100 = all killed)
Details in all cases: 10 µM unless noted
HCT-15 colon = system: HCT-15 colon
HT29 colon = system: HT29 colon
SNB-75 CNS = system: SNB-75 CNS
SNB-19 CNS = system: SNB-19 CNS
U251 CNS = system: U251 CNS
PC-3 prostate = system: PC-3 prostate
SK-MEL-5 melanoma = system: SK-MEL-5 melanoma
UACC-62 melanoma = system: UACC-62 melanoma
LOX IMVI melanoma = system: LOX IMVI melanoma
SK-MEL-28 melanoma = system: SK-MEL-28 melanoma

Measured: growth

Cc1cc(C)c2nc(Nc3nc(C)c(C)c(=O)[nH]3)nc(C)c2c1
active: HCT-15 colon 7.23% | HT29 colon 9.28% | SK-MEL-5 melanoma 2.14% | UACC-62 melanoma -37.7% | LOX IMVI melanoma 6.29% | SK-MEL-28 melanoma 3.48%
inactive: SNB-75 CNS 51.3% | SNB-19 CNS 22% | U251 CNS 16.7% | PC-3 prostate 20.9%

C[C@H]1[C@H](C)CC[C@]2(C(=O)OCCCC[P+](c3ccccc3)(c3ccccc3)c3ccccc3)CC[C@]3(C)C(=CC[C@@H]4[C@@]5(C)CC[C@H](OC(=O)C(Cl)Cl)C(C)(C)[C@@H]5CC[C@]43C)[C@H]12
active: HCT-15 colon -68.8% | HT29 colon -55.5% | SNB-75 CNS -24.5% | SNB-19 CNS -56.1% | U251 CNS -88.6% | PC-3 prostate -60.8% | SK-MEL-5 melanoma -100% | UACC-62 melanoma -67.8% | LOX IMVI melanoma -99.6% | SK-MEL-28 melanoma -77.4%

CC(=O)O[C@@H]1C[C@]2(C)[C@H]3[C@H](O)C[C@@H]4C5=CC(C)(C)CC[C@]5(C)CC[C@@]4(C)[C@]3(C)CC[C@H]2C(C)(C)[C@H]1O
inactive: HCT-15 colon 100% | HT29 colon 97.8% | SNB-75 CNS 91.6% | SNB-19 CNS 104% | U251 CNS 97.6% | PC-3 prostate 84.9% | SK-MEL-5 melanoma 114% | UACC-62 melanoma 97.4% | LOX IMVI melanoma 98.7% | SK-MEL-28 melanoma 106%

O=[N+]([O-])c1ccc(Oc2ccc(-c3ccccc3)cc2)cc1
inactive: HCT-15 colon 81.8% | HT29 colon 76.6% | SNB-75 CNS 93.5% | SNB-19 CNS 94% | U251 CNS 88.5% | PC-3 prostate 75.8% | SK-MEL-5 melanoma 88.2% | UACC-62 melanoma 63% | LOX IMVI melanoma 96.3% | SK-MEL-28 melanoma 105%

CCC[S@@](=O)c1ccc2nc(NC(=O)OC)[nH]c2c1
inactive: HCT-15 colon 68.3% | HT29 colon 62.5% | SNB-75 CNS 82.6% | SNB-19 CNS 87.6% | U251 CNS 82.2% | PC-3 prostate 78.4% | SK-MEL-5 melanoma 83.3% | UACC-62 melanoma 72.7% | LOX IMVI melanoma 90.2% | SK-MEL-28 melanoma 89.3%

COc1cc(NC(=O)COc2cc(C)nc3ccc(OC)cc23)cc(OC)c1
inactive: HCT-15 colon 90.9% | HT29 colon 91.7% | SNB-75 CNS 77.3% | SNB-19 CNS 91.4% | U251 CNS 91% | PC-3 prostate 81.9% | SK-MEL-5 melanoma 76% | UACC-62 melanoma 74.4% | LOX IMVI melanoma 85.8% | SK-MEL-28 melanoma 102%

COc1ccc(C2CC(c3ccc(OC)cc3O)=NN2c2ccc(S(N)(=O)=O)cc2)cc1 (stereo not given)
inactive: HCT-15 colon 33.6% | HT29 colon 33.7% | SNB-75 CNS 58.2% | SNB-19 CNS 59.5% | U251 CNS 40.9% | PC-3 prostate 15.5% | SK-MEL-5 melanoma 49% | UACC-62 melanoma 38.1% | LOX IMVI melanoma 52.5% | SK-MEL-28 melanoma 56.1%

COc1cc(/C=C/C(=O)c2cccs2)ccc1OCc1ccc(Cl)nc1
inactive: HCT-15 colon 62.5% | HT29 colon 97.3% | SNB-75 CNS 119% | SNB-19 CNS 66.6% | U251 CNS 35.3% | PC-3 prostate 69% | SK-MEL-5 melanoma 87.2% | UACC-62 melanoma 71.3% | LOX IMVI melanoma 27.2% | SK-MEL-28 melanoma 92%

CN1CCN(CC#CCOC(=O)CNC(=O)[C@]23CCC(C)(C)C[C@H]2C2=CC[C@@H]4[C@@]5(C)CC[C@H](O)C(C)(C)[C@@H]5CC[C@@]4(C)[C@]2(C)CC3)CC1
inactive: HCT-15 colon 77% | HT29 colon 75.5% | SNB-75 CNS 80.9% | SNB-19 CNS 87.1% | U251 CNS 83.3% | PC-3 prostate 83.4% | SK-MEL-5 melanoma 88.6% | UACC-62 melanoma 90.3% | LOX IMVI melanoma 81.3% | SK-MEL-28 melanoma 104%

COc1ccc(NC(=O)Nc2ccc(Nc3nc(C)cc(Nc4ccc(C)cc4)n3)cc2)cc1
active: HCT-15 colon -78.9% | HT29 colon -84.8% | SNB-75 CNS -92.8% | SNB-19 CNS -69.2% | U251 CNS -83.9% | PC-3 prostate -93.3% | SK-MEL-5 melanoma -72.7% | UACC-62 melanoma -83% | LOX IMVI melanoma -85.3% | SK-MEL-28 melanoma -76.8%

CNc1cccc2c1C(=O)c1cccc(N)c1C2=O
inactive: HCT-15 colon 58.6% | HT29 colon 71.2% | SNB-75 CNS 71.5% | SNB-19 CNS 84.2% | U251 CNS 29.6% | PC-3 prostate 40.7% | SK-MEL-5 melanoma 88% | UACC-62 melanoma 77.3% | LOX IMVI melanoma 79.1% | SK-MEL-28 melanoma 96.3%

CCN1CCN(Cc2ccc(NC(=O)c3cccc(C#Cc4cccc5[nH]nc(N)c45)c3)cc2C(F)(F)F)CC1
active: HCT-15 colon -70.7% | HT29 colon -83% | SNB-75 CNS -60.8% | SNB-19 CNS -83.6% | U251 CNS -95.6% | PC-3 prostate -80.3% | SK-MEL-5 melanoma -97.2% | UACC-62 melanoma -77.1% | LOX IMVI melanoma -100% | SK-MEL-28 melanoma -82.9%

Cc1nc2sc(C(=O)Nc3ccccc3)c(N)c2cc1C(C)O (stereo not given)
active: HT29 colon 1.95%
inactive: HCT-15 colon 27.8% | SNB-75 CNS 30.9% | SNB-19 CNS 24.3% | U251 CNS 21.7% | PC-3 prostate 21.5% | SK-MEL-5 melanoma 26.5% | UACC-62 melanoma 29.5% | LOX IMVI melanoma 47.5% | SK-MEL-28 melanoma 55.8%

O=CN1N=C(c2ccc(Cl)cc2)CC1c1cccc(Nc2ccnc3cc(C(F)(F)F)ccc23)c1 (stereo not given)
active: SK-MEL-5 melanoma 1.24%
inactive: HCT-15 colon 71.2% | HT29 colon 58.5% | SNB-75 CNS 74.9% | SNB-19 CNS 70.6% | U251 CNS 64.1% | PC-3 prostate 48.9% | UACC-62 melanoma 63.7% | LOX IMVI melanoma 51.5% | SK-MEL-28 melanoma 90.8%

C=C(C)[C@@H]1CCC=C2CC[C@]3(C)[C@H](CC[C@@H]4[C@@]5(C)CCCNC(C)(C)[C@@H]5CC[C@]43C)[C@H]21
inactive: SNB-75 CNS 100% | SNB-19 CNS 15.3% | PC-3 prostate 38.2% | SK-MEL-5 melanoma 81.9% | UACC-62 melanoma 87.7% | SK-MEL-28 melanoma 96.7%
active: HCT-15 colon -17.7% | HT29 colon 3.02% | U251 CNS -73% | LOX IMVI melanoma -43.4%

COc1cc(/C=C/C(=O)c2ccc(NC(=O)CSc3nnc(-c4cc(OC)c(OC)c(OC)c4)n3-c3ccccc3)cc2)cc(OC)c1OC
active: HCT-15 colon -37.6% | HT29 colon 1.25% | U251 CNS -8.68% | LOX IMVI melanoma -52.3%
inactive: SNB-75 CNS 45.4% | SNB-19 CNS 35.8% | PC-3 prostate 28% | SK-MEL-5 melanoma 17.6% | UACC-62 melanoma 20.8% | SK-MEL-28 melanoma 33.3%

NC(=N\N=C\c1ccccc1O)/C(N)=N/N=C/c1ccccc1O
inactive: HCT-15 colon 66% | HT29 colon 73.8% | SNB-75 CNS 84.4% | SNB-19 CNS 84.4% | U251 CNS 82.7% | PC-3 prostate 56.1% | SK-MEL-5 melanoma 84.6% | UACC-62 melanoma 68.9% | LOX IMVI melanoma 48.6% | SK-MEL-28 melanoma 90.5%

Cc1nnc(/N=C2\NC(=O)/C(=C/c3ccc(N(C)C)cc3)S2)s1
inactive: HCT-15 colon 47.7% | HT29 colon 106% | SNB-75 CNS 67.5% | SNB-19 CNS 80.1% | U251 CNS 72.1% | PC-3 prostate 57.8% | SK-MEL-5 melanoma 42.7% | UACC-62 melanoma 74.9% | LOX IMVI melanoma 64.6% | SK-MEL-28 melanoma 69.2%

CCc1ccc(OCc2ccccc2C(=O)Nc2ccc3nc(C)cc(N)c3c2)cc1
active: HCT-15 colon -75.4% | HT29 colon -87.4% | SNB-75 CNS -95.1% | SNB-19 CNS -80.6% | U251 CNS -90.9% | PC-3 prostate -88.1% | SK-MEL-5 melanoma -90.5% | UACC-62 melanoma -92.6% | LOX IMVI melanoma -83.9% | SK-MEL-28 melanoma -93.9%

COC(=O)/C=C1\SC(=Nc2cccc(Cl)c2)N(CCc2c[nH]c3ccccc23)C1=O
inactive: HCT-15 colon 29% | SNB-75 CNS 84.5% | SNB-19 CNS 54.4% | U251 CNS 41.1% | PC-3 prostate 31.8% | SK-MEL-5 melanoma 63.3% | UACC-62 melanoma 18.3% | SK-MEL-28 melanoma 64.8%
active: HT29 colon 8.6% | LOX IMVI melanoma 5.31%

COc1cc(NC(=O)Nc2cnc(Nc3ccc(N4CCOCC4)cc3)nc2Oc2ccc(C(F)(F)F)cc2)cc(OC)c1
inactive: HCT-15 colon 103% | HT29 colon 95.5% | SNB-75 CNS 84.4% | SNB-19 CNS 99.5% | U251 CNS 97.3% | PC-3 prostate 93.3% | SK-MEL-5 melanoma 101% | UACC-62 melanoma 105% | LOX IMVI melanoma 95.6% | SK-MEL-28 melanoma 116%
